hgDAF12 agonist: H. glycines DAF-12 receptor agonists, primary screen, cell-based, luminescence, HEK293, GAL4 fusion, UAS-luciferase | HEK293 GAL4-hgDAF12 UAS-luciferase reporter, agonist luminescence; normalized to butyrate control | hit rate 1.8% among 370,000 | AID 687014, 2013 | Nuclear hormone receptor DAF-12 (Heterodera glycines), GAL4 fusion | activation, % at 6.8 µM;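 active = activation above a cutoff set at the mean of all screened compounds plus 3 SD, cut at about 10% in these data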;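 also: 0% = DMSO wells and 100% = sodium butyrate wells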
FXN GAA850 act: FXN promoter activators, primary screen, cell-based, luciferase luminescence, HEK293 lucGAA850; HEK293 lucGAA850 FXN promoter luciferase reporter, 24 h; percent of 10 µM SAHA response; hit rate 0.56% among 360,000; AID 540364, 2011; activation, % at 6 µM;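 active = activation above the average of all compounds screened plus 3 SD, cutoff fixed separately per campaign, cut at about 7.5% in these data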;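 also: 0% = DMSO wells and 100% = 10 µM SAHA wells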
hcDAF12 agonist: H. contortus DAF-12 nuclear receptor activators, primary screen, cell-based, luminescence, HEK293, lit1-tk-luc reporter; activation, % at 6.8 µM; hit rate 1.4% among 370,000; HEK293 hcDAF-12 lit1-tk-luc reporter; 0% DMSO, 100% Δ7-dafachronic acid; AID 652067, 2013;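 active = activation above the mean of all tested compounds plus 3 SD, cut at about 5.5% in these data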;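 also: 100% = response to 3 µM Δ7-dafachronic acid high control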
ssDAF12 agonist: S. stercoralis DAF-12 nuclear receptor activators, primary screen, cell-based, luminescence, HEK293, GRIP1 co-expression, lit1-tk-luc | Nuclear hormone receptor DAF-12 (Strongyloides stercoralis) | HEK293 ssDAF-12/GRIP1 lit1-tk-luc reporter; % of 3 µM dafachronic acid response | activation, % at 6.8 µM | hit rate 1% among 370,000 | AID 652126, 2013;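 active = activation above the mean over all tested compounds plus 3 SD, cut at about 0.9% in these data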;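 also: 0% = DMSO-only wells and 100% = 3 µM delta7-dafachronic acid wells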
DAX1 inh-1: DAX1 (NR0B1) inhibitors, primary screen, cell-based, HEK293, Gal4-DAX1, luciferase luminescence; AID 504766, 2011; hit rate 0.99% among 340,000; inhibition, % at 6.75 µM; Nuclear receptor subfamily 0 group B member 1 (Homo sapiens), P51843; HEK293 Gal4-DAX1 luciferase reporter;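 active = inhibition above the mean over all tested compounds plus 3 SD, cut at about 4.2% in these data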;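 also: 0% = DAX1-transfected cells with DMSO and 100% = empty-vector control cells with DMSO; inhibition shows as a rise in luminescence from relieved DAX1 repression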
DAX1 inh-2: DAX1 (NR0B1) inhibitors on StAR promoter, primary screen, cell-based, luminescence, SF-1 (NR5A1), full-length DAX-1. HEK293T StAR-luciferase reporter, SF-1/DAX-1 repression relief. inhibition, % at 6.8 µM. hit rate 1.1% among 370,000;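 active = inhibition above the mean over all tested compounds plus 3 SD, cut at about 3.6% in these data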;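 also: 0% = DAX-1 cells with DMSO and 100% = cells lacking DAX-1 with DMSO; higher inhibition means more luminescence from relief of DAX-1 repression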
DAX1 conf: DAX1 (NR0B1) inhibitors relieving SF-1 repression, confirmation, cell-based, luminescence, HEK293T, full-length DAX-1, SF-1 activated StAR promoter; hit rate 87% among 2,400; AID 652134, 2013; inhibition, % at 6.8 µM; HEK293T StAR-promoter luciferase reporter, SF-1/DAX-1 repression; shares compounds with DAX1 inh-2;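 active = inhibition above the average of every tested compound plus 3 SD, cut at about 3.8% in these data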;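 also: 0% = DAX-1 cells with DMSO and 100% = no DAX-1 control cells with DMSO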
SF1 AF2mut Luc: StAR reporter signal changes without DAX1, counter-screen for DAX1 inhibitor project, cell-based, luminescence, AF-2 mutant SF-1, transactivation; shares compounds with DAX1 inh-2; HEK293 StAR-luciferase, SF-1 AF2 mutant; inhibition, % at 6.8 µM; hit rate 78% among 2,400; AID 652136, 2013;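 active = inhibition above the mean of all tested compounds plus 3 SD, cut at about 3% in these data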;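 also: 0% = DAX-1 transfected cells with DMSO and 100% = cells without DAX-1 with DMSO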
LXR ag: LXR agonists, Gal4 luciferase reporter, confirmation, counter-screen for hcDAF-12 agonist project, cell-based, luminescence, HEK293, H. contortus campaign; HEK293 Gal4-LXR tk-luc reporter, 24 h; normalized: DMSO 0%, positive control 100%; AID 743027, 2013; shares compounds with hcDAF12 agonist; activation, % at 6.8 µM; 3,400 tested, under 10 active;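 active = mean percent activation of the reporter above a cutoff set as the average over tested compounds plus their standard deviation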
Target sequence (P55055 whole entry, looked up, the tested form may be a part): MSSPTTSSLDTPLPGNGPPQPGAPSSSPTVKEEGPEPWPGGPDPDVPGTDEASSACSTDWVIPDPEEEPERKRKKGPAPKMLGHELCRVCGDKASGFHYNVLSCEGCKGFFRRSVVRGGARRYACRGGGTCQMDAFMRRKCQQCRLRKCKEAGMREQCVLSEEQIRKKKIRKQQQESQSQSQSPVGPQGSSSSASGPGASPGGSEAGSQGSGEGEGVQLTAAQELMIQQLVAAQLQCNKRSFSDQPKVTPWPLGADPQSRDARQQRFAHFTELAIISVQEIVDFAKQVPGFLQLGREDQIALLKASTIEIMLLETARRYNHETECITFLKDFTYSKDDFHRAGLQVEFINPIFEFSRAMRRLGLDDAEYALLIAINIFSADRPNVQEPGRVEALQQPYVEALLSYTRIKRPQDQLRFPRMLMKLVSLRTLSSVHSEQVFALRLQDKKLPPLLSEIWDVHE
hcDAF12 ag: H. contortus DAF-12 receptor agonists, confirmation, cell-based, luminescence, HEK293, lit1-tk-luc, triplicate | shares compounds with hcDAF12 agonist | HEK293 hcDAF-12 lit1-tk-luc reporter; % of Δ7-dafachronic acid response | activation, % at 6.8 µM | hit rate 61% among 3,400 | AID 743032, 2013;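 active = mean activation across triplicate tests above the threshold derived from the earlier primary screen, cut at about 5.5% in these data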;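 also: 0% = DMSO only wells and 100% = 3 µM Δ7-dafachronic acid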
hgDAF12 conf: H. glycines DAF-12 receptor agonists, confirmation, cell-based, luminescence, HEK293, GAL4-LBD fusion. activation, % at 6.8 µM. hit rate 80% among 3,300. HEK293 GAL4-hgDAF12 luciferase reporter, agonist mode; percent of butyrate response. AID 743050, 2013. shares compounds with hgDAF12 agonist;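 active = mean activation over triplicate wells above the hit cutoff derived from the earlier primary screen, cut at about 11% in these data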;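 also: 0% = DMSO low control and 100% = 2 mM sodium butyrate high control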
LXR ag 2: LXR agonists, Gal4 luciferase reporter, confirmation, counter-screen for hgDAF-12 agonist project, cell-based, luminescence, HEK293, H. glycines campaign. shares compounds with hgDAF12 agonist. 24 h. activation, % at 6.8 µM. 3,300 tested, under 10 active. AID 743051, 2013;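 active = mean activation of the triplicate above a set limit carried over from the primary screen, none filed active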
An asterisk follows results filed as active; nt = not tested or not shown. This is a sample that favours compounds with a hit; in the whole collection about 4.5% have one here.

SMILES	hgDAF12 agonist	FXN GAA850 act	hcDAF12 agonist	ssDAF12 agonist	DAX1 inh-1	DAX1 inh-2	DAX1 conf	SF1 AF2mut Luc	LXR ag	hcDAF12 ag	hgDAF12 conf	LXR ag 2
O=C(O)c1ccc(N=Nc2c(O)[nH]c3ccccc23)cc1	16*	-4	12*	2.0*	-2	5.9*	11*	5.7*	1	9.9*	17*	1
Cc1ccc(/C=N/N=C/c2ccc(C)s2)s1	18*	3	9.1*	0	3	5.1*	19*	7.7*	2	8.2*	21*	1
COCCCN=Cc1c(C)[nH]n(-c2ccc(Br)c(C)c2)c1=O	18*	0	7.6*	1	0	7.0*	16*	5.2*	2	11*	10	1
CCn1c(C)cc(C=C2C(=O)c3ccccc3C2=O)c1C	18*	1	17*	4.4*	1	5.6*	15*	8.0*	2	15*	15*	1
Cc1csc(NC(=O)c2cc3ccccc3o2)n1	18*	0	12*	2.5*	-1	8.6*	15*	6.1*	2	8.9*	19*	1
OCc1cn(-c2ccccc2)nc1-c1cc2ccccc2o1	14*	5	4	1.1*	4.7*	5.8*	15*	12*	nt	nt	15*	1
O=C(NCc1ccccc1)c1cc[n+]([O-])cc1	-1	2	0	0	1	0	nt	nt	nt	nt	nt	nt
Cc1ccc(C(=O)Nc2ccc3nccnc3c2)cc1	13*	2	9.0*	1	-2	5.3*	17*	8.3*	2	7.7*	16*	1
CCCCc1nnc(NC(=O)COc2ccc3c(C)cc(=O)oc3c2)s1	2	nt	0	-2	nt	1	nt	nt	nt	nt	nt	nt
COc1ccc(NC(=S)N2CCN(c3ccc([N+](=O)[O-])cc3)CC2)cc1OC	-2	1	-2	0	-1	0	nt	nt	nt	nt	nt	nt
Cc1cc(NC(=O)c2ccc(NS(=O)(=O)c3ccc(C)c(C)c3)cc2)no1	-2	nt	-1	-2	nt	0	nt	nt	nt	nt	nt	nt

Source: PubChem (The Scripps Research Institute Molecular Screening Center)
